The results in this text go back to PubChem BioAssay (NCATS).

The nature of experiment [1]: KB-8-5-11 P-gp reporter qHTS against the NCATS DSHEA and TCM libraries (AID 1919977). Note: 0% is about no effect. Summed up: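 KB-8-5-11, 500 cells/well, DMEM/10% FBS without colchicine; 4 h attach; cpd titrations, 72 h, 37C/5% CO2; CellTiter-Glo, 30 min RT, luminescence.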
Background: Quantitative high-throughput screening tests each substance at several concentrations.

A short description of experiment [2]: qHTS Counterscreen for compound interference against the NCATS DSHEA and TCM libraries (AID 1919978).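 Note: compounds preincubated with 1 µM D-luciferin or buffer before detection reagent; % of control where 0% means no effect.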 As to conditions: firefly luciferase detection reagent interference, luminescence. The procedure, abridged:
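Compounds, titrated from 19.5 nM to 39.8 uM final, were pinned onto 1 uM D-luciferin or plain 100 mM potassium phosphate. After 15 min at room temperature, luciferin detection reagent was added for 30 min before the luminescence read.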

Experiment [3] can be described thus: Dual reporter qHTS for agonist of Pregnane X Receptor (hPXR) against the NCATS DSHEA and TCM libraries: Fluorescence readout (AID 1920058). Note: 0% is about no effect. The procedure, abridged: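 HepG2 hPXR-Luc, 2000 cells/well, 5 h attach; cpds ~24 h, 37 °C/5% CO2; CellTiter-Fluor 1 h; fluor. Ex/Em 405/540 nm = viability.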
The target of experiment [4] is Nuclear receptor subfamily 1 group I member 2 (Homo sapiens) (UniProt O75469). Put plainly: Dual reporter qHTS for agonist of Pregnane X Receptor (hPXR) against the NCATS DSHEA and TCM libraries: Luminescence readout (AID 1920059). Note: 0% is about no effect. Summed up:
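hPXR-Luc HepG2 cells, 2000/well in 5% charcoal-stripped FBS medium, attached 5 h, then exposed 24 h at 37C to compounds. Viability by CellTiter-Fluor, then luciferase luminescence with ONE-Glo.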

Experiment [5] has the same target. Put plainly: Dual reporter qHTS for antagonist of Pregnane X Receptor (hPXR) against the NCATS DSHEA and TCM libraries: Luminescence Readout (AID 1920060).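 Note: HepG2 cells carrying hPXR luciferase reporter stimulated with rifampicin at 2 µM; 0% is about no effect.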 The procedure, abridged: (§1)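 In antagonist mode, 2 uM rifampicin was added to hPXR-Luc HepG2 cells alongside test substances, incubated 24 h at 37 C; luminescence gave reporter activity, and CellTiter-Fluor fluorescence (405/540 nm) gave viability.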

The nature of experiment [6]: Dual reporter qHTS for antagonist of Pregnane X Receptor (hPXR) against the NCATS DSHEA and TCM libraries: Fluorescence Readout (AID 1920061). Note: 0% is about no effect. The procedure, abridged:
as §1

Experiment [7] can be described thus: qHTS profiling for inhibitors of Plasmodium falciparum proliferation (AID 504749).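 For activity, negative = inhibition: 0% = DMSO vehicle and full inhibition = artemisinin control.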 For all read-outs here: nearly all actives have a fitted effect of over 60% in size. Note: potency is the fitted concentration of half-maximal effect. As to conditions: P. falciparum in erythrocytes, SYBR Green DNA, 72 h; for activity, negative = inhibition: at 28.7 µM (top of the series). Summed up:
(§2)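 P. falciparum-infected erythrocytes (0.3% parasitemia, 2.5% hematocrit) incubated with compound 72 h at 37 C, 5% CO2. Parasite DNA detected by SYBR Green after lysis, overnight at room temperature; normalised to 0.29 uM artemisinin and DMSO.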

The next experiment deals with 3D7. Described as above. The conditions noted are these: P. falciparum in erythrocytes, SYBR Green DNA, 72 h; series mostly up to 28.7 µM. Summed up:
as §2

Another experiment deals with 7G8. The description is as above. As to conditions: P. falciparum in erythrocytes, SYBR Green DNA, 72 h; series mostly up to 28.7 µM. Summed up:
as §2

In the next experiment the test system is AA1029. Described as above. The conditions noted are these: P. falciparum in erythrocytes, SYBR Green DNA, 72 h; series mostly up to 28.7 µM. Summed up: as §2
The subject of the next experiment is AS120. The description is as above. The conditions noted are these: P. falciparum in erythrocytes, SYBR Green DNA, 72 h; series mostly up to 28.7 µM. The procedure, abridged:
as §2

In the next experiment the test system is ATS189. Described as above. The conditions noted are these: P. falciparum in erythrocytes, SYBR Green DNA, 72 h; series mostly up to 28.7 µM. Summed up: as §2
The next experiment deals with ATS95. Described as above. The conditions noted are these: P. falciparum in erythrocytes, SYBR Green DNA, 72 h; series mostly up to 28.7 µM. Summed up: as §2
In a further experiment the test system is C2A. The description is as above. As to conditions: P. falciparum in erythrocytes, SYBR Green DNA, 72 h; series mostly up to 28.7 µM. Summed up: as §2
Another experiment has as its system CP185. The description is as above. As to conditions: P. falciparum in erythrocytes, SYBR Green DNA, 72 h; series mostly up to 28.7 µM. The procedure, abridged: as §2
Another experiment has as its system CP191. The description is as above. The conditions noted are these: P. falciparum in erythrocytes, SYBR Green DNA, 72 h; series mostly up to 28.7 µM. The procedure, abridged: as §2
The test system of another experiment is CP192. The description is as above. The conditions noted are these: P. falciparum in erythrocytes, SYBR Green DNA, 72 h; series mostly up to 28.7 µM. The procedure, abridged: as §2
The test system of the next experiment is CP194. The experiment is described as above. As to conditions: P. falciparum in erythrocytes, SYBR Green DNA, 72 h; series mostly up to 28.7 µM. Summed up:
as §2

Another experiment relates to CP201. Described as above. The conditions noted are these: P. falciparum in erythrocytes, SYBR Green DNA, 72 h; series mostly up to 28.7 µM. The procedure, abridged: as §2
Experiment [8] can be described thus: qHTS drug screen for cell cycle checkpoint inhibitors in PARPi-resistant BRCA-mutant ovarian cancer cell lines. (AID 1963452; calls by dose curve). As to conditions: PEO1/OlaR viability, CellTiter-Glo luminescence, 96 h, stronger effect = lower value. Summed up:
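PEO1, PEO4 and PEO1/OlaR ovarian cancer cells, 600 per well, exposed 96 h at 37C to a dilution series. Viability read by CellTiter-Glo luminescence, normalized to DMSO and empty wells; activity summarized as Z-AUC.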

Where [9] appears, read: measured here: PEO1 parental Z-AUC.

Where “and” joins values, the source holds several entries; their conditions need not be identical. Equal values may be shown once. Results filed as inconclusive are left out. Where a structure was tested more than once in an assay, its records may differ in their call. Calls of active or inactive are those of the source. Unless noted, calls come from the whole dose curve; as a rule, active = well fitted curve in the direction sought with a large enough effect; inconclusive = small, poorly fitted or top-dose-only effect, or another doubt; inactive = no such curve, though single readings can be large; an effect the other way counts as inactive or inconclusive.

Chain of Nuclear receptor subfamily 1 group I member 2 (Homo sapiens) (O75469 whole entry, looked up): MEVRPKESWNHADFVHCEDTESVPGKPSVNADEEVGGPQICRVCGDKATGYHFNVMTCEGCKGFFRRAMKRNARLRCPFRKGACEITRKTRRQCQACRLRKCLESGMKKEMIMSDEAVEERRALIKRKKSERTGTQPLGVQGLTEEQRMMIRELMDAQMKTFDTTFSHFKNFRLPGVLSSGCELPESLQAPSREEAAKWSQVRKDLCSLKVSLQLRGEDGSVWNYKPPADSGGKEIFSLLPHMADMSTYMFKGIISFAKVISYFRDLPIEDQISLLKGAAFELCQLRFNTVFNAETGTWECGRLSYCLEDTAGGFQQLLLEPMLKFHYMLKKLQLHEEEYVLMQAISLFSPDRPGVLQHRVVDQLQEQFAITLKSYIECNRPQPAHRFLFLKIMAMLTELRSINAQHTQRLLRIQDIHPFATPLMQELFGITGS

For `O=C/C=C/c1ccccc1`, the compound was called inactive in [1], in [3], in experiment [4], in experiment [5] and in [6]. The max response in experiment [2] is 1.86% (inactive). Also, the activity, negative = inhibition in experiment [7] (parasite line A) is 8.58% (inactive); in [7] (parasite line B), -11% (inactive). In addition, the Potency entry with 3D7, with 7G8, in the experiment with AA1029, in the experiment with AS120, in the experiment on ATS189 and in the experiment on ATS95 was “inactive” in each case. In addition, the Potency result with C2A, in the experiment with CP185, in the experiment on CP191, in the experiment with CP192, in the experiment with CP194 and with CP201 was “inactive” in each case.

Regarding `CCCN1CCCC2Cc3[nH]ncc3CC21` (stereo not given), the results for the activity, negative = inhibition in experiment [7] (parasite line A) and in experiment [7] (parasite line B) were 7.25% (inactive) and 13.9% (inactive), respectively. Further, the Potency entry with 3D7, in the experiment on 7G8, in the experiment with AA1029, in the experiment on AS120, in the experiment with ATS189 and with ATS95 was “inactive” each time. The Potency result in the experiment with C2A, in the experiment on CP185 and in the experiment on CP191 was “inactive” throughout.

For the compound `CC1=C2C[C@H]3[C@@H](CC=C4C[C@@H](O)CC[C@@]43C)[C@@H]2CC[C@]12O[C@@H]1C[C@H](C)CN[C@H]1[C@H]2C`, the results for the Z-AUC in experiment [8], in experiment [8] (setting [9]) and in experiment [8] (measured here: PEO4 Z-AUC) were -0.41 (inactive), -0.348 and -0.0838, respectively.

For `C=C[C@H]1CN2CC[C@H]1C[C@@H]2[C@@H](O)c1ccnc2ccccc12`, the Z-AUC in [8] is 1.32 (inactive); in experiment [8] (setting [9]), 0.858; in experiment [8] (measured here: PEO4 Z-AUC), 1.06.

On to `CC(C)(C)c1cc(O)ccc1O`, for which the activity, negative = inhibition in experiment [7] (parasite line A) is -22.4% (inactive). The Potency in experiment [7] (parasite line A) is 7.94 µM (active); in experiment [7] (parasite line B), 8.91 µM (active); in the experiment with 3D7, 2.24 µM (active); in the experiment on 7G8 it was 3.16 µM (active) and 2.82 µM (active); in the experiment on AA1029, 8.91 µM (active) and inactive; in the experiment on AS120, 8.91 µM (active). Besides, the Potency in the experiment on ATS189 is 10 µM (active); in the experiment on ATS95 it was 7.94 µM (active); in the experiment on C2A it was 4.47 µM (active); in the experiment on CP185, 11.2 µM (active) and inactive; in the experiment with CP191, 11.2 µM (active); with CP194, 16.9 µM (active) and inactive. For the same compound, the Potency result in the experiment with CP192 and in the experiment with CP201 was “inactive” throughout.

As to `C=CCC1(C(C)CCC)C(=O)N=C(S)NC1=O` (stereo not given), the activity, negative = inhibition in experiment [7] (parasite line A) was -5.63% (inactive); in experiment [7] (parasite line B), -5% (inactive). The Potency entry with 3D7, in the experiment with 7G8, in the experiment on AA1029, in the experiment on AS120, in the experiment on ATS189 and in the experiment with ATS95 was “inactive” throughout. Also, the Potency entry in the experiment with C2A, in the experiment with CP185 and in the experiment on CP191 was “inactive” throughout.

`Oc1cccc[c]1[Hg][Cl]`: the Potency in [7] (parasite line A) was 5.01 µM (active); in [7] (parasite line B), 6.31 µM (active); with 3D7 it was 8.91 µM (active); in the experiment on 7G8 it was 1.78 µM (active); with AA1029, 11.2 µM (active); in the experiment on AS120, 7.94 µM (active). Further, the Potency in the experiment on ATS189 is 12.6 µM (active); in the experiment on ATS95 it was 10 µM (active); with C2A it was 12.6 µM (active); in the experiment on CP185, 7.94 µM (active); in the experiment with CP191, 10 µM (active); in the experiment on CP192, 15.1 µM (active).

For the compound `COC1=CC(=O)O[C@@H](/C=C/c2ccccc2)C1`, the call in experiment [1], in [3], in [4], in experiment [5] and in experiment [6] was inactive. For the same compound, the max response in experiment [2] was -0.203% (inactive).

For `O=C(CCl)c1ccc(Oc2ccc(C(=O)CCl)cc2)cc1`, the activity, negative = inhibition is 5.66% (inactive) in experiment [7] (parasite line A) and 2.87% (inactive) in experiment [7] (parasite line B). Also, the Potency entry in the experiment on 3D7, with 7G8, with AA1029, with AS120, in the experiment with ATS189 and in the experiment with ATS95 was “inactive” each time. Further, the Potency entry in the experiment on C2A, with CP185, with CP191, in the experiment with CP192, with CP194 and with CP201 was “inactive” each time.
